MCF10A rereplic: A quantitative high throughput screen for small molecules that induce DNA re-replication in MCF 10a normal breast cells. MCF 10A DNA re-replication, Hoechst nuclear intensity, 48 h. Potency, µM (highest dose often 46.1 µM), for inactives: top-dose activity, positive = re-replication, hits mostly activators. hit rate 2.9% among 350,000. AID 624296, 2012; also: % of control where 0% means no effect; nearly all actives have a fitted effect of over 50% in size
ELG1 DNA repair: qHTS screen for small molecules that inhibit ELG1-dependent DNA repair in human embryonic kidney (HEK293T) cells expressing luciferase-tagged ELG1. hit rate 2.3% among 330,000. AID 504467, 2011. Potency, µM (highest dose often 46.1 µM), for the others: top-dose activity change, negative = inhibition, actives largely listed as inhibitors. HEK293T ELG1-luciferase reporter, luminescence, 16 h; DNA damage induced by 5-fluorouridine; also: % is scaled to controls: 0 for no effect and ±100 for the full control effect; nearly all actives have a fitted effect of over 55% in size
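Quantitative HTS, concentration-response format. 2,000 cells/well co-treated with 5-fluorouridine and compound, 16 hr in 5% CO2 at 37 °C; ONE-Glo luminescence read after 30 min.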
KB-V1 MDR tox: qHTS assay for MDR1-selective chemotherapeutics: Primary screen using the drug-selected MDR subline cells KB-V1; KB-V1 MDR cells viability, CellTiter-Glo, 72 h; Potency, µM (series often up to 46.1 µM), hits mostly cytotoxic; hit rate 3.4% among 400,000; also: % is scaled to controls: 0 for no effect and ±100 for the full control effect; nearly all actives have a fitted effect of over 60% in size
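Luminescent ATP read-out (CellTiter-Glo, 10 min) measures survival of drug-selected KB-V1 MDR cells after 72 h, 37 degrees C compound exposure. Medium: phenol-red-free DMEM, 10% FBS. Values from fitted concentration-response curves.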
KB-3-1 tox: qHTS assay for MDR1-selective chemotherapeutics: Primary screen using the parental adenocarcinoma cell KB-3-1; KB-3-1 viability, CellTiter-Glo ATP luminescence, 72 h; Potency, µM (top dose mostly 46.1 µM), usual class: cytotoxic; hit rate 1.4% among 400,000; AID 1347075, 2019; also: % is scaled to controls: 0 for no effect and ±100 for the full control effect; nearly all actives have a fitted effect of over 60% in size
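Cytotoxicity measured as CellTiter-Glo luminescence after 72 h at 37 C. Compound titrations were pinned onto drug-naive KB-3-1 parental adenocarcinoma cells grown in DMEM with 10% FBS, and normalized data fitted to concentration-response curves.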
SW480 rerep: A quantitative high throughput screen for small molecules that induce DNA re-replication in SW480 colon adenocarcinoma cells | Potency, µM (titrated, usually from 46.1 µM), for the others: at the highest dose re-replication activation, usual class: activators | SW480 DNA re-replication, Hoechst DNA content imaging, 48 h | hit rate 1.8% among 340,000 | AID 624297, 2012; also: % of control where 0% means no effect; nearly all actives have a fitted effect of over 55% in size
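First, 250 cells per well were seeded. Next, compound or vehicle (23 nL) was pinned in, plates sat 48 hr at 37 C. Finally Hoechst was added for 40 min before fluorescence scanning.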
ELG1 FLuc counter: qHTS screen for small molecules that inhibit ELG1-dependent DNA repair: Hit Confirmation in Cell-Based Luciferin Assay; shares compounds with ELG1 DNA repair; cell-free firefly luciferase luminescence counter-screen, ViewLux; Potency, µM (highest dose often 46.1 µM), without a hit: at the top dose activity change, negative = inhibition, hits mostly inhibitors; hit rate 3% among 350; AID 624247, 2012; also: % is scaled to controls: 0 for no effect and ±100 for the full control effect
ELG1-Luc inh: HTS assay for small molecules that inhibit ELG1-dependent DNA repair in human embryonic kidney (HEK293T) cells expressing luciferase-tagged ELG1: Hit Confirmation; shares compounds with ELG1 DNA repair; HEK293T ELG1-luciferase levels, luminescence; cells co-treated with 5-fluorouridine; Potency, µM (doses to about 46.1 µM), for inactives: at the highest dose activity change, negative = inhibition, actives largely listed as inhibitors; hit rate 68% among 670; also: % is scaled to controls: 0 for no effect and ±100 for the full control effect; nearly all actives have a fitted effect of over 55% in size
ELG1 MMS Luc: MMS-stimulated human ELG1 repair inhibition, confirmed. Potency, µM (top dose mostly 46.1 µM), without a hit: at the highest dose activity change, negative = inhibition, actives largely listed as inhibitors. HEK293T luciferase-tagged ELG1 level, MMS stimulated. shares compounds with ELG1 DNA repair. AID 624249. hit rate 53% among 670; also: % is scaled to controls: 0 for no effect and ±100 for the full control effect; nearly all actives have a fitted effect of over 60% in size
ELG1 5FU viab: qHTS screen for small molecules that inhibit ELG1-dependent DNA repair: Hit Confirmation with 5FU Viability; shares compounds with ELG1 DNA repair; cell viability with 5-FU, ELG1-dependent repair; Potency, µM (doses to about 46.1 µM), for the others: at the highest dose activity change, negative = viability loss, usual class: cytotoxic; 670 tested, under 10 active; AID 624250, 2012;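 also: ELG1-luc HEK293T cells cotreated with 5-fluorouridine at 10 µM final; viability measured 16 h after compound addition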
ELG1 MMS viab: qHTS screen for small molecules that inhibit ELG1-dependent DNA repair: Hit Confirmation with MMS Viability; shares compounds with ELG1 DNA repair; Cell viability with MMS, ELG1-dependent DNA repair; Potency, µM (series often up to 46.1 µM), without a hit: at the top dose activity change, negative = viability loss, most hits filed as cytotoxic; hit rate 33% among 670;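 also: ELG1-luc HEK293T cells co-treated with 10 µM MMS; viability read 16 h after compound addition; % is scaled to controls: 0 for no effect and ±100 for the full control effect; nearly all actives have a fitted effect of over 60% in size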
ELG1 unstim viab: qHTS screen for small molecules that inhibit ELG1-dependent DNA repair: Hit Confirmation with Unstimulated Viability Assay; shares compounds with ELG1 DNA repair; cell viability counter-screen, unstimulated, luminescence; Potency, µM (doses to about 45.9 µM), for inactives: at the top dose activity change, negative = loss of viability, usual class: cytotoxic; hit rate 8% among 900;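 also: compound exposure lasted 16 hours before reading; % is scaled to controls: 0 for no effect and ±100 for the full control effect; nearly all actives have a fitted effect of over 55% in size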
FLuc biochem: qHTS screen for small molecules that inhibit ELG1-dependent DNA repair: Hit Confirmation in Biochemical Luciferin Assay. shares compounds with ELG1 DNA repair. purified firefly luciferase, luminescence counter-screen. Potency, µM (highest dose often 57.5 µM), without a hit: top-dose activity, negative = inhibition, hits mostly inhibitors. hit rate 10% among 350. AID 624253, 2012; also: % is scaled to controls: 0 for no effect and ±100 for the full control effect
The depositor's hits bear a star; i = inactive; ? = inconclusive; / = not tested or not shown; [ ] = dose if it differs, or a comment. The list is not random: actives were taken first. Their share in the collection is about 8.1%. Calls follow the shape of the dose curve; as a rule, active = well fitted curve in the direction sought with a large enough effect; inconclusive = small, poorly fitted or top-dose-only effect, or another doubt; inactive = no such curve, though single readings can be large; an effect the other way counts as inactive or inconclusive. Potency is read from the fitted curve at half-maximal effect.

SMILES	MCF10A rereplic	ELG1 DNA repair	KB-V1 MDR tox	KB-3-1 tox	SW480 rerep	ELG1-Luc inh	ELG1 MMS Luc	ELG1 5FU viab	ELG1 MMS viab	ELG1 unstim viab	others
Cc1ccc(CNC(=O)c2sc3nc4c(c(C(F)(F)F)c3c2N)CCC4)cc1	9.9%	-1.6%	?	i	2.0%	/	/	/	/	/
COc1cccc(N2CC(NS(=O)(=O)c3cccnc3)CC2=O)c1 (configuration not stated)	10.7%	4.11µM*	i	i	-43.3%	27.1%	11.0%	4.0%	?	10.4%
CCCCN1C(=O)N(c2nnc(C(C)(C)C)s2)C(O)C1c1ccc(C)cc1 (configuration not stated)	?	-19.2%	i	i	-0.1%	/	/	/	/	/
CC(C)(C)OC(=O)NCc1ccc(NC(=O)c2nc[nH]c2C(=O)NCCCCNC(=O)c2[nH]cnc2C(=O)Nc2ccc(CNC(=O)OC(C)(C)C)cc2)cc1	-20.5%	0.92µM*	i	?	-14.5%[9.22 µM]	1.12µM*	1.26µM*	-7.5%	?	?	ELG1 FLuc counter=?;FLuc biochem=1.1%
O=C(CSc1nnc(-c2ccc(F)cc2)o1)Nc1ccc(S(=O)(=O)N2CCCCCC2)cc1	24.1%	-3.3%	?	i	?	/	/	/	/	?	ELG1 FLuc counter=-4.5%;FLuc biochem=-6.6%
COc1cc(C)c(CN2CCN(CC(=O)Nc3ccccc3C(=O)NC3CC3)CC2)cc1OC	3.3%	3.66µM*	i	i	-18.5%	3.97µM*	28.1µM*	?	-18.5%	2.7%
O=C(Nc1ccc(N2CCN(C(=O)c3ccco3)CC2)cc1)c1ccccc1	1.9%	?	i	i	3.6%	/	/	/	/	/
CCC(c1nnnn1C(C)(C)C)N1CCN(C2CCCC2)CC1 (configuration not stated)	-15.8%	17.5%	i	i	1.1%	/	/	/	/	/
Cc1ccc2c(c1)C(=O)C(=O)N2CCCOc1ccccc1	?	4.4%	i	i	?	/	/	/	/	/
Cc1nn(C)c(C)c1/C=C/C(=O)c1ccc(Cl)cc1Cl	-41.4%	4.11µM*	?	?	1.4%	5.2%	1.58µM*	-4.9%	2.23µM*	?
CC1=C(O)C(=O)C(C2=C(O)C(=O)C(C)=C(O)C2=O)=C(O)C1=O	0.3%	/	?	?	-11.0%	/	/	/	/	/
Cc1ccccc1NC(=O)c1sc2nc(N3CCOCC3)c3c(c2c1N)CC(C)(C)OC3	/	/	i	i	/	/	/	/	/	/
COc1cc2nc(CN(CCC(C)C)Cc3nc4cc(OC)c(OC)cc4c(=O)[nH]3)[nH]c(=O)c2cc1OC	7.3%	1.46µM*	i	i	3.6%	2.81µM*	?	?	6.8%	-16.9%
Cc1ccccc1NC(=O)CSc1nc2ccccc2o1	-3.6%	?	i	i	-3.0%	/	/	/	/	?	ELG1 FLuc counter=64.5%;FLuc biochem=-5.9%
CSC[C@H]1CN(CCc2ccccc2)C(=O)[C@@H]1CC(=O)Nc1ccccc1	/	/	i	i	/	/	/	/	/	/
Cc1ccc(S(=O)(=O)c2cn(C)c3cc(N4CCOCC4)c(F)cc3c2=O)c(C)c1	/	/	i	i	/	/	/	/	/	/
COc1ccc(S(N)(=O)=O)cc1C(=O)NC1CCCc2ccccc21 (configuration not stated)	-9.7%	2.5%	i	i	-6.6%	/	/	/	/	/
Cc1cncc(NCc2cccc(Cl)c2)n1	/	/	i	i	/	/	/	/	/	/
Cc1ccccc1-c1nnc(SCC(=O)Nc2cccnc2Cl)o1	-17.8%	?	i	?	-7.7%	/	/	/	/	25µM*
COc1cccc(NC(=O)CSc2nnc(-c3ccc(C)cc3)o2)c1	-0.2%	?	i	i	2.4%	/	/	/	/	1.2%
O=C(CSc1nnc(-c2ccc(O)cc2)o1)Nc1ccccc1Br	-6.2%	?	i	i	-13.3%	/	/	/	/	-1.7%
O=C(Nc1ccc(Br)cc1)Nn1cnnc1	-2.5%	13.5%	i	i	-10.9%	/	/	/	/	/
Cc1c(C(=O)NCc2ccco2)oc2ccc(S(=O)(=O)N3CCC4(CC3)OCCO4)cc12	0.0%	3.26µM*	i	i	-3.6%	4.45µM*	-11.8%	?	-10.6%	?	ELG1 FLuc counter=62.7%;FLuc biochem=0.0%
O=C(Nc1nc(-c2ccccn2)cs1)c1ccc(S(=O)(=O)N2CCCCC2)cc1	/	0.651µM*	/	/	/	36.3µM*	25.7µM*	10.6%[92.2 µM]	36.3µM*	?	ELG1 FLuc counter=?;FLuc biochem=-11.3%[115 µM]
